Some test systems named below: DU-145 prostate; K-562 leukemia; MALME-3M melanoma; MDA-MB-231 breast; RXF 393 renal; SF-268 CNS; SF-539 CNS; UACC-257 melanoma; M14 melanoma; HCT-15 colon; HT29 colon; SNB-75 CNS; SNB-19 CNS; U251 CNS; PC-3 prostate; SK-MEL-5 melanoma; UACC-62 melanoma; LOX IMVI melanoma; SK-MEL-28 melanoma.
Holding throughout (experiment): NCI-60 one-dose screen, 48 h (100 = growth as untreated, 0 = no growth, -100 = all killed)
What all share (conditions): 10 µM unless noted

This is part of a sample that, as a whole, favours compounds with a hit. Of some 83,000 tested, about 20% had one in any assay.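 How to read the values: 0–100, growth inhibition (40 = 60% inhibited); 0, no net growth; -100 to 0, cell death (-40 = 40% of starting cells died; -100 = all dead).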 Values without a mark were called inactive. Calls of active or inactive are those of the source. The calls were made as follows: active = growth percent below 10; inactive = the rest.

Turning to `Cc1c(C)c(C)c([N+](=O)[O-])c([N+](=O)[O-])c1C`, the growth is 92.2% in the assay on DU-145 prostate; 119% with K-562 leukemia; 90.1% in the assay on MALME-3M melanoma; 79.3% in the assay on MDA-MB-231 breast; 107% in the assay on RXF 393 renal; 93% in the assay on SF-268 CNS. Further, the growth is 92% with SF-539 CNS; 103% in the assay with UACC-257 melanoma; 104% in the assay on M14 melanoma; 94% in the assay on HCT-15 colon; 102% with HT29 colon; 111% in the assay on SNB-75 CNS. Also, the growth in the assay on SNB-19 CNS was 95.4%; with U251 CNS it was 101%; in the assay on PC-3 prostate it was 84%; in the assay on SK-MEL-5 melanoma it was 99.3%; with UACC-62 melanoma, 83.6%; in the assay with LOX IMVI melanoma, 95.9%. Moreover, the growth in the assay on SK-MEL-28 melanoma was 104%.

Turning to `Cc1ccc(/C=C/C(=N/N=C(N)N)c2ccccc2)cc1`, the growth in the assay with DU-145 prostate was 2.48% (active); with K-562 leukemia, 11.7%; in the assay with MALME-3M melanoma it was 40%; in the assay on MDA-MB-231 breast it was 35.5%; in the assay on RXF 393 renal, -22.9% (active); in the assay with SF-268 CNS it was 36.7%. The growth with SF-539 CNS is 3.64% (active); in the assay on UACC-257 melanoma, 54.5%; with M14 melanoma it was -24.4% (active); in the assay with HCT-15 colon, 27.6%; in the assay with HT29 colon it was 4.56% (active); in the assay with SNB-75 CNS it was -0.425% (active). For the same molecule, the growth in the assay on SNB-19 CNS was 38.9%; in the assay with U251 CNS it was 13.4%; in the assay on PC-3 prostate, 19%; with SK-MEL-5 melanoma, 11.3%; in the assay with UACC-62 melanoma it was 33.9%; in the assay with LOX IMVI melanoma, 30.8%. In addition, the growth with SK-MEL-28 melanoma was 46.2%.

In the case of `COc1cc2c(cc1OC)C(=O)C(Br)CC2` (configuration not stated), the growth is 31.5% with DU-145 prostate; 16.5% with K-562 leukemia; 3.69% (active) in the assay with MALME-3M melanoma; 42.6% in the assay with MDA-MB-231 breast; 40.8% with RXF 393 renal; 64.6% with SF-268 CNS. The growth was 68.2% in the assay with SF-539 CNS; 56.7% in the assay on UACC-257 melanoma; 32% in the assay on M14 melanoma; 17.5% in the assay with HCT-15 colon; 24.1% with HT29 colon; 53% with SNB-75 CNS. The growth with SNB-19 CNS was 85.3%; in the assay with U251 CNS, 54%; in the assay on PC-3 prostate, 31.2%; in the assay on SK-MEL-5 melanoma, 53.2%; with UACC-62 melanoma, 33%; in the assay on LOX IMVI melanoma it was -0.506% (active). Also, the growth with SK-MEL-28 melanoma is 67.7%.

Consider `CCOP(=O)(O)OP(=O)(O)OCC`, for which the growth in the assay on DU-145 prostate was 105%; in the assay on K-562 leukemia, 89%; in the assay with MALME-3M melanoma it was 98.1%; with MDA-MB-231 breast, 112%; with RXF 393 renal, 118%; with SF-268 CNS it was 100%. The growth with SF-539 CNS was 105%; with UACC-257 melanoma it was 105%; with M14 melanoma, 100%; with HCT-15 colon, 98.5%; with HT29 colon it was 102%; in the assay on SNB-75 CNS, 81.3%. In addition, the growth was 106% with SNB-19 CNS; 105% in the assay with U251 CNS; 104% with PC-3 prostate; 113% with SK-MEL-5 melanoma; 106% in the assay with UACC-62 melanoma; 92.7% with LOX IMVI melanoma. Besides, in the assay on SK-MEL-28 melanoma, the growth was 108%.

`FC(F)(F)C1=NNC(c2ccc3ccccc3c2)=NN1`: the growth in the assay on DU-145 prostate was 104%; with K-562 leukemia, 95.2%; with MALME-3M melanoma it was 107%; with MDA-MB-231 breast, 81.9%; with RXF 393 renal it was 123%; with SF-268 CNS, 100%. Besides, the growth is 93.9% with SF-539 CNS; 104% with UACC-257 melanoma; 98.3% in the assay on M14 melanoma; 97.9% with HCT-15 colon; 107% with HT29 colon; 80.3% in the assay with SNB-75 CNS. Moreover, the growth is 96.6% in the assay with SNB-19 CNS; 99.2% in the assay on U251 CNS; 109% with PC-3 prostate; 97.8% in the assay on SK-MEL-5 melanoma; 101% in the assay on UACC-62 melanoma; 90.5% in the assay with LOX IMVI melanoma. Besides, the growth in the assay with SK-MEL-28 melanoma is 112%.

With `Cc1ccc(CSCc2ccc(C(=O)NC3CC3)o2)cc1`, the growth in the assay on DU-145 prostate is 80.5%; in the assay with K-562 leukemia it was 40%; with MALME-3M melanoma it was 96.4%; in the assay with MDA-MB-231 breast, 35.3%; in the assay with RXF 393 renal, 92.7%; with SF-268 CNS, 83.2%. Besides, the growth in the assay with SF-539 CNS is 79.8%; with UACC-257 melanoma, 93.5%; in the assay with M14 melanoma, 57.3%; with HCT-15 colon it was 37.7%; in the assay on HT29 colon, 27.9%; in the assay on SNB-75 CNS it was 86%. In addition, the growth was 98.8% in the assay on SNB-19 CNS; 56.4% in the assay with U251 CNS; 74.2% with PC-3 prostate; 57.3% with SK-MEL-5 melanoma; 50.5% with UACC-62 melanoma; 58.2% in the assay on LOX IMVI melanoma. Also, the growth in the assay on SK-MEL-28 melanoma was 100%.

Consider `COc1cc(NCCCCC(C)N)c2nccc(C)c2c1` (configuration not stated), for which the growth was 111% with DU-145 prostate; 80.4% with K-562 leukemia; 98% in the assay with MALME-3M melanoma; 62.9% with MDA-MB-231 breast; 89.8% in the assay with RXF 393 renal; 100% in the assay on SF-268 CNS. The growth in the assay on SF-539 CNS is 83.9%; with UACC-257 melanoma, 107%; in the assay with M14 melanoma it was 95.4%; in the assay with HCT-15 colon, 93.9%; in the assay on HT29 colon it was 76.3%; in the assay on SNB-75 CNS it was 72%. Also, the growth in the assay on SNB-19 CNS is 94.6%; in the assay on U251 CNS it was 93%; in the assay on PC-3 prostate, 66%; with SK-MEL-5 melanoma, 87.7%; in the assay with UACC-62 melanoma, 91.1%; in the assay with LOX IMVI melanoma it was 92.7%. Further, in the assay on SK-MEL-28 melanoma, the growth was 99.3%.

With `O=C(NCC(c1ccsc1)N1CCCCCC1)c1ccc(C(F)(F)F)cc1` (configuration not stated), the growth was 105% in the assay on DU-145 prostate; 83.7% in the assay on K-562 leukemia; 98.5% with MALME-3M melanoma; 85.1% in the assay with MDA-MB-231 breast; 85.7% in the assay with RXF 393 renal; 98.3% in the assay with SF-268 CNS. Also, the growth in the assay on SF-539 CNS was 108%; with UACC-257 melanoma, 108%; in the assay with M14 melanoma it was 93%; in the assay with HCT-15 colon, 100%; in the assay on HT29 colon it was 82%; in the assay on SNB-75 CNS, 87.6%. The growth in the assay with SNB-19 CNS was 87.9%; in the assay with U251 CNS, 90.7%; in the assay on PC-3 prostate, 88.5%; in the assay with SK-MEL-5 melanoma it was 94.9%; with UACC-62 melanoma, 99.1%; with LOX IMVI melanoma, 78.9%. The growth with SK-MEL-28 melanoma is 110%.

The values are drawn from PubChem BioAssay (NCI).
